According to PubChem BioAssay (Tox21):
Inconclusive results are not listed. Where a call stands in place of a potency, no number is given. The source made the active and inactive calls. Calls come from the whole dose curve; as a rule, active = well fitted cell-killing curve with a large enough effect in the repeat runs; inconclusive = weak or mixed curves; inactive = flat fitted curve, though single readings scatter.

Test: qHTS assay to identify small molecule antagonists of the TGF-beta/Smad signaling pathway - cell viability counter screen (AID 1346824); note: nearly all actives have a fitted effect of over 50% in size
Details: SBE-bla HEK293T viability, CellTiter-Glo luminescence; series mostly up to 76.8 µM; viability change, negative = cytotoxic: at the top concentration
Description: U.S. Tox21 Program National Center for Advancing Translational Sciences [NCATS] NIH Chemical Genomics Center [NCGC] U.S. Environmental Protection Agency [EPA] National Institutes of Environmental Health Sciences [NIEHS] National Toxicology Program [NTP] U.S. Food and Drug Administration [FDA] Tox21 Assay Overview: Transforming growth factor beta (TGF-beta) superfamily consists of a large number of structurally related dimeric proteins that act as hormones or local mediators in regulating a wide range of biological functions. This superfamily includes TGF-betas themselves, the bone morphogenetic proteins (BMPs) and the activins. These ligands induce oligomerization of serine/threonine receptor kinases and phosphorylate the cytoplasmic signaling molecules of Smad protein family. CellSensor SBE-bla HEK 293T cell line (Life Technologies, Carlsbad, CA), responsive to TGF-beta was used to screen Tox21 10K compound library for identification of agonists/antagonists of the Smad signaling pathway. This cell line contains a beta-lactamase reporter gene under control of the Smad binding element (SBE) stably integrated into HEK 293T cells. Also cytotoxicity of the compounds was tested in parallel by measuring the cell viability using CellTiter-Glo assay system in the same wells.
Tox21 Assay Protocol Summary: SBE-bla HEK 293T cells were dispensed at 4,000/well in 5 uL of assay medium into black wall/clear-bottom 1536-well plates using a Multidrop Combi (ThermoFisher Scientific, Waltham, MA) dispenser. After the assay plates were incubated at 37 C and 5% CO2 for an overnight, 23 nL of compounds dissolved in DMSO, positive controls or DMSO only was transferred to the assay plate by a Pintool station (Kalypsys, San Diego, CA). Compound transfer was followed by the addition of 1 uL of 0.25 ng/mL TGF-beta1 or assay buffer using two separate tips of Flying Reagent Dispenser (FRD, Aurora Discovery, San Diego, CA). The assay plates were incubated at 37 C and 5% CO2 for 5 hr. One uL of LiveBLAzer B/G FRET substrate (Life Technologies) was added using a Flying Reagent Dispenser (FRD, Aurora Discovery, San Diego, CA) and the plates were incubated at room temperature for 2 hr. Fluorescence intensity (405 nm excitation, 460 nm and 530 nm emissions) was measured using an Envision plate reader (PerkinElmer, Shelton, CT). For cytotoxicity read, 4 uL of CellTiter-Glo reagent (Promega Corporation, Madison, WI) was added to each well of the assay plates using FRD. After 30 min incubation at room temperature, the luminescence intensity was measured using ViewLux plate reader (PerkinElmer).

SMILES | Potency | viability change, negative = cytotoxic
CC(C)(C)OOC(=O)c1ccccc1 | inactive | 
Cc1cc(-c2cc(C)c(N)c(C)c2)cc(C)c1N | inactive | 
C=CC(N)=O | inactive | 
O=NN1CCCCCCC1 | inactive | 
CCC(C)(CC)c1cc(NC(=O)c2c(OC)cccc2OC)on1 | inactive | 
CCCCCCCCCl | inactive | 
CCCN(CCC)c1c([N+](=O)[O-])cc(C(F)(F)F)cc1[N+](=O)[O-] | inactive | 
CC(C)(C)C(O)(CCc1ccc(Cl)cc1)Cn1cncn1 (stereo not given) | inactive | 
ClCCBr | inactive | 
O=S(=O)(c1ccc(Cl)cc1)c1cc(Cl)c(Cl)cc1Cl | inactive | 
CCc1cccc(C)c1N(C(=O)CCl)C(C)COC (stereo not given) | inactive | 
COc1ccc2c3c1O[C@H]1[C@@H](O)C=C[C@H]4[C@@H](C2)N(C)CC[C@@]341 | inactive | 
CC(C)(Cl)Cl | inactive | 
COCCl | inactive | 
CN(N=O)c1ccccc1 | inactive | 
COP(N)(=O)SC (stereo not given) | inactive | 
CCC12COCN1COC2 | inactive | 
O=c1n(Cl)c(=O)n(Cl)c(=O)n1Cl |  | -4.05% [at 35.3 µM] (inactive)
Cc1ccc(N)cc1Cl | inactive | 
Clc1ccccc1Cl | inactive | 

SMILES | Potency | viability change, negative = cytotoxic
Cc1ccc([N+](=O)[O-])cc1C | inactive | 
NCCc1ccc(O)cc1 | inactive | 
O=[N+]([O-])c1ccccc1 | inactive | 
CC(C)=C[C@@H]1[C@@H](C(=O)OCc2coc(Cc3ccccc3)c2)C1(C)C | inactive | 
NCC(O)c1ccc(O)cc1 (stereo not given) | inactive | 
O=[N+]([O-])c1ccc([As](=O)(O)O)cc1 | inactive | 
C1CC2OC2CC1C1CO1 (stereo not given) | inactive | 
Nc1ccccc1C(=O)O | inactive | 
Nc1ccc(Cc2ccc(N)cc2)cc1 | inactive | 
O=c1ccc(=O)[nH][nH]1 | inactive | 
Cn1cc(-c2ccccc2)c(=O)c(-c2cccc(C(F)(F)F)c2)c1 | inactive | 
c1ccc2c(c1)oc1ccccc12 | inactive | 
c1ccc2c(c1)Oc1ccccc1O2 | inactive | 
CCCN(CCC)N=O | inactive | 
OCCN(CCO)CCO | inactive | 
Nc1ccc(Oc2ccc(N)cc2)cc1 | inactive | 
CC(Br)C(=O)O (stereo not given) | inactive | 
CCOP(OCC)OCC | inactive | 
CC(C#N)CCC#N (stereo not given) | inactive | 
Nc1c(Cl)c(Cl)nc(C(=O)O)c1Cl | inactive | 
